# From PubChem BioAssay (NCATS)
# Some of the results follow. Records with an inconclusive call do not appear. Activity calls are given as the source filed them. Calls come from the whole dose curve.
# Molecular target: Polyprotein P1234 (Chikungunya virus (strain S27-African prototype)) (UniProt Q8JUX6)
# Assay: Secondary cell base assay for inhibitors of NSP2Pro Chikungunya virus (CHIKV) (AID 1964100); note: nearly all actives have a fitted effect of over 70% in size
# Settings: cell-based CHIKV nsP2 protease reporter assay; series mostly up to 51.1 µM; activity change, negative = inhibition: at the top concentration
# Text: PI: Natalia J. Martinez Ph.D.
# National Center for Advancing Translational Sciences (NCATS),
# National Institute of Health (NIH), Rockville, Maryland
# Chikungunya virus (CHIKV) is a mosquito-borne RNA virus that has emerged as one of the most important global arboviral threats in the last decade. Although the first CHIKV vaccine has recently been FDA approved for use in healthy adults at increased risk, to date, there are no available antiviral drugs for CHIKV infection. CHIKV nsP2 protease plays a crucial role in the processing of the viral polypeptide precursor to release enzymes required for viral replication, thus making it a promising drug target for antiviral discovery. Here, we established a high-throughput pipeline to identify small molecule inhibitors of nsP2 proteolytic activity. The pipeline is composed of a suite of 1,536-well in vitro assays to support quantitative high-throughput (qHTS) screening campaigns. Specifically, we developed a fluorescence resonance energy transfer (FRET)-based assay using a fluorogenic peptide substrate encompassing an endogenous cleavage site and purified recombinant protease domain (nsP2pro). Using this assay, we interrogated ~37,000 small molecules, including those in drug repurposing libraries as well as chemically diverse and medicinal chemistry-friendly compounds. Hits were selected for follow-up validation against full-length nsP2 and an additional peptide. FRET-based 1,536-well assays for papain, hepatitis C virus NS3-4A, and human furin proteases were implemented to characterize compound selectivity. […] Novel compounds were identified to be potential nsP2 inhibitors and molecular docking analyses were performed to explain the binding mode of selected hits. In vitro antiviral activity was evaluated for a subset of compounds using a high-throughput CHIKV infection assay. To our knowledge, the pipeline presented here is unprecedented for CHIKV antiviral discovery research.
# Described herein is the secondary cell-based assay using a reporter construct. Construct cloning was produced by gene synthesis (GeneScript). The Split Nluc reporter construct was cloned into the NheI/EcoRI sites of pcDNA3.1 (+). The Nterm HiBiT (86b) and Cterm LgBiT (11S) sequences of the Split Nluc reporter were separated by a flexible loop containing the nsp3/4 cleavage site ([…]) or a flexible loop without a cleavage site (12X GlySer). nsP2pro expression construct (amino acids 220-798, accession #MT933050) was cloned into the NheI/EcoRI sites of pcDNA3.1 (+) and contained a C-terminal Flag/6xHis tag. The gene synthesis of the Split Nluc reporter and West Nile Virus (WNV) NS2B/NS3 protease expression constructs was performed by Synbio Technologies. The Split Nluc reporter construct included the N-terminal HiBiT (86b) and C-terminal LgBiT (11S) sequences, separated by a loop containing the WNV NS2B/NS3 cleavage site ([…]). The WNV NS2B/NS3 protease expression construct (amino acids 1375-1693, accession #NC_009942) contained a C-terminal Flag/6xHis tag. Both constructs were cloned into the XbaI/AgeI sites of pcDNA3.4.
# PROTOCOL TABLE (as described by Inglese J, Shamu CE and Guy RK. 2007)
# SEQUENCE No. (e.g., 1, 2, 3, etc.); […] (e.g., Cells, Incubation, Reagent, etc.); VALUE; DESCRIPTION.
# 1a; Cell Transfection; Lipofectamine 2000.
# 1b; Cell; 4 uL; Aurora 1536-well, white, tissue culture plate.
# 2; Incubation; 4 hr; 37C, 5% CO2, 95% humidity.
# 3; Compound; 20 nL; Echo 650 Liquid Handler.
# 4; Incubation; overnight; 37C, 55 CO2, 95% humidity.
# 5; Reagent; 4 uL; Nano-Glo Luciferase assay system.
# 6; Centrifugation; 2 sec.
# 7; Detection; Luminescence; ViewLux plate reader (PerkinElmer).
# NOTES (numbers refer to sequence numbers above).
# 1a. […]
# % is set by controls: 0 for no effect and ±100 for the full control effect; potency is the fitted concentration of half-maximal effect.
SMILES,"activity change, negative = inhibition",Potency
CC1=C(/C=C/C(C)=C/C=C/C(C)=C/C=C/C=C(C)/C=C/C=C(C)/C=C/C2=C(C)CCCC2(C)C)C(C)(C)CCC1,-2.28% (inactive),–
Cc1cc(C)cc(NC(=O)CSc2oc(-c3ccccc3)nc2S(=O)(=O)c2ccc(Cl)cc2)c1,167% (inactive),–
CCOc1ccc(N(Cc2ccccc2)C(=O)c2nc(S(C)(=O)=O)ncc2Cl)cc1,–,2.31 µM (active)
CCc1ccccc1NC(=O)c1cnn(-c2ccc(F)cc2)c1C1CCNCC1,1.05% (inactive),–
C=Cc1c(C)c2cc3nc(cc4[nH]c(cc5nc(cc1[nH]2)C(C)=C5CCC(=O)O)c(CCC(=O)OC)c4C)[C@@]1(C)C3=CC=C(C(=O)OC)[C@H]1C(=O)OC,7.15% (inactive),–
Cc1ccc(N[S+](=O)([O-])c2cc3c(cc2N[C@@H](C)CO)NC(=O)CC3)cc1N[C@@H](C)CO,0.443% (inactive),–
COC([CH2][Hg])CNC(=O)c1ccccc1OCC(=O)O (centres undefined),-12.4% (inactive),–
CCOc1ccc(NC(=O)c2c(NC(=O)Cc3ccccc3)sc3c2CCCCC3)cc1,31.1% (inactive),–
C=CC(=O)c1ccc2ccccc2c1,-6.82% (inactive),–
C[C@@H]1[C@H](O)[C@@H]2OC(=O)C3=C2[C@H](CCC3)[C@@]12C[C@@H](c1ccoc1)OC2=O,13.6% [at 33.5 µM] (inactive),–
CO[C@]1(NC(=O)CSC(F)F)C(=O)N2C(C(=O)O)=C(CSc3nnnn3CCO)CO[C@H]21,-3.23% (inactive),–
CCOc1ccc(NC(=O)c2c(NC(=O)Cc3ccccc3)sc3c2CCC(C)C3)cc1 (centres undefined),-16.6% (inactive),–
Cn1nnnc1Sc1ncnc2n[nH]c(-c3cccc(S(C)(=O)=O)c3)c12,–,11.2 µM (active)
Cc1c(S(=O)(=O)O)oc2c1C(=O)C(=O)c1c-2ccc2c1CCCC2(C)C,-3.37% (inactive),–
C[C@@H]1O[C@@H](O[C@@H]2[C@@H](O)[C@H](OCCc3ccc(O)c(O)c3)O[C@H](CO[C@@H]3O[C@H](CO)[C@@H](O)[C@H](O)[C@H]3O)[C@H]2OC(=O)/C=C/c2ccc(O)c(O)c2)[C@H](O)[C@H](O)[C@H]1O,6.92% (inactive),–
CCC(C)C(=O)OC1C(C)C2(O)C(C=C(CO)CC3(O)C(=O)C(C)=CC32)C2C(C)(C)C12OC(=O)C(C)C (centres undefined),273% [at 17.6 µM] (inactive),–
CC(=O)N[C@@H](C(=O)O[C@H]1CCC(C)(C)[C@@H]2CCC3=C(COC3=O)[C@@]12C)C(C)C,8.89% [at 33.5 µM] (inactive),–
Oc1ccc(OC2CCCCO2)cc1 (centres undefined),-6.43% (inactive),–
C[C@@H]1C[C@@H](O)[C@@]23CO[C@]2(CO)C[C@@H](O)CC3[C@@]12CC(c1ccoc1)OC2=O (some centres undefined),-7.47% [at 33.5 µM] (inactive),–
